# Source: PubChem BioAssay
# EWS-Fli inh = blocks EWS/Fli oncoprotein-driven transcription | AID 651661 | actives 0.67% (n = 350,000) | inhibition, % at 12.6 µM | A673 NR0B1-luciferase reporter, viability-normalised;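 active = mean inhibition of at least 50% after viability correction, with every replicate also passing that limit; inconclusive = mean reaches 50% but only one of two replicates passes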;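 note: firefly luciferase signal divided by Alamar Blue viability fluorescence both relative to DMSO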
# LGR2 inh = Drosophila LGR2 receptor signaling inhibition; inhibition, % at 9.99 µM; HEK293 LGR2, CRE-luciferase, bursicon-stimulated, 4 h; actives 0.35% (n = 380,000);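 active = drop in luminescence signal, shown as inhibition above about 50% in the replicate tests, limit read from the data, passing the limit was not always enough; inconclusive = probably only some replicates passing the limit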;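 note: agonist challenge used bursicon conditioned medium at about half maximal strength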
# F508del corr = correctors of CFTR F508del function in bronchial epithelial cells; CFBE cells, YFP halide quenching; stimulated with forskolin plus potentiator P3; % fluorescence drop versus neutral controls; activity (quench increase), % at 7.58 µM; actives 0.36% (n = 350,000);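 active = mean added fluorescence quench of at least 8% versus neutral control, with both replicates also reaching 8%; inconclusive = only one of the mean or replicate conditions met; inactive = mean below 8% and not both replicates reaching 8%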;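 note: cells transiently co-express mutant CFTR-F508del with the halide-sensitive YFP; corrector assay measuring rescue of mutant channel to the surface after 24 h compound exposure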
# INS-1E GSIS act = GLuc luminescence reporter in INS-1E cells, primary screen for activators of glucose-dependent secretion of insulin; INS-1E GLuc reporter insulin secretion, 2-3 h; activation, % at 16.6 µM; actives 0.61% (n = 370,000);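 active = lowest replicate activation of at least 40%, so every replicate reaches that level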;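 note: 0% = median of neutral control wells and 100% = median of IBMX positive control wells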
# RAD52 inh = inhibitors of human RAD52 DNA annealing. actives 0.46% (n = 360,000). inhibition, % at 18.7 µM. recombinant RAD52 DNA annealing, FRET fluorescence. P43351;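 active = every replicate showing at least 50% inhibition; inconclusive = mean inhibition at least 50% but not in every replicate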
# RAD54 inh = inhibitors of human RAD54 branch migration; Q92698; RAD54 Holliday junction branch migration, FAM/BHQ fluorescence; inhibition, % at 10.4 µM; actives 0.14% (n = 360,000);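 active = mean normalized replicate activity at least 40 and at least half of replicates scoring 40 or more; inconclusive = only one of the two criteria met; inactive = mean below 40 and under half of replicates reaching 40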;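 note: 0% = median of neutral control wells and 100% = median of positive control wells; inhibitors cause a drop in the FAM fluorescence signal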
# Target sequence (Q92698 whole entry, looked up): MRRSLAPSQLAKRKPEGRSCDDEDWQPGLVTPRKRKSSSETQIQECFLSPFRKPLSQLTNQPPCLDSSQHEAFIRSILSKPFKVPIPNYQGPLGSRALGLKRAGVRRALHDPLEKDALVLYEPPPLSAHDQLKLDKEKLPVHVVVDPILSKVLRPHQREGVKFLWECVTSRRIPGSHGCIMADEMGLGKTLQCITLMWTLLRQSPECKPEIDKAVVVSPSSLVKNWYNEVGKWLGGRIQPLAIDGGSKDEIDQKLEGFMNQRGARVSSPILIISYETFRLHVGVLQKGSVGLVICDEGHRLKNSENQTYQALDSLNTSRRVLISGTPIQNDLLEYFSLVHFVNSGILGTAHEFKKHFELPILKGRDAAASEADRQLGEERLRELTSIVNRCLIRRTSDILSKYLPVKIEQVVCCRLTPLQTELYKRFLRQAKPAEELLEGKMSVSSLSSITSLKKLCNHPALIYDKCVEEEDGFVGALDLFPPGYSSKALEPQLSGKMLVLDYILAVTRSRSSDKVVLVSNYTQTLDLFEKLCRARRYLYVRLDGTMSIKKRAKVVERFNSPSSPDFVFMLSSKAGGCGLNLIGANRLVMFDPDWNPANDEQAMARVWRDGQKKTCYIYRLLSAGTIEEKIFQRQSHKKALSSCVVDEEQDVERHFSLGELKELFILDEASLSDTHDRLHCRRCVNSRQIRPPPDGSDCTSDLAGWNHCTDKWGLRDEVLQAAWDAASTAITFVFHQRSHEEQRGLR
# * marks the source's active call; other numbers are inactive results; ? = inconclusive; . = no result shown; ! = not active in a repeat. Only some compounds are listed: those with a hit (about 1.8% of all), similar ones and a draw of the others.
SMILES,EWS-Fli inh,LGR2 inh,F508del corr,INS-1E GSIS act,RAD52 inh,RAD54 inh
N#CC1=C(N)NC(=S)C(C(N)=O)C1c1ccc(Cl)cc1Cl (centres undefined),-8,69*,-9,97,-12,.
COC(=O)C1=C(C)N(Cc2ccccc2)C(=O)N[C@H]1CCc1ccccc1,0,13,4,21,-19,-4
COc1ccc(C=C2C(=O)OC(C)(C)OC2=O)cc1OC,-11,-43,4,9,-17,6
COc1cccc(NC(=O)N2[C@@H]3CNC[C@H]2C3c2ccc(-c3ccccc3)cc2)c1 (some centres undefined),.,-39,0,-1,47,.
COc1cc(/C=C/C(=O)N2CCC=CC2=O)cc(OC)c1OC,70*,100*,-11,.,-6,6
CC(=O)N(C)c1ccc(N=Nc2ccc3ncccc3c2)cc1,-12,66*,0,.,27,-8
CCc1ccc(OCC(=O)NC(=S)Nc2ccc(C)cc2C)c(Br)c1,.,-11,.,41*,.,-6
O=C(O)C[C@H]1C=C[C@H](NC(=O)c2ccccc2F)[C@@H](CO)O1,2,20,0,5,-9,-15
Cc1nn(-c2ccccc2)c(C)c1-c1cc(C(=O)N/N=C/c2ccc(O)cc2)[nH]n1,-5,7,2,-18,-8,.
Cc1noc(C)c1NC(=O)N(C)C[C@H]1Oc2ccc(NC(=O)Cc3ccccc3)cc2CC(=O)N([C@H](C)CO)C[C@H]1C,-1,22,3,10,-5,-5
O=C1c2ccccc2-c2nnc(-c3ccc(F)cc3)cc21,45,51*,-1,2,-6,.
Cc1nn(C(C)(C)C)c(C)c1/C=N/OC(=O)Nc1ccc(Cl)cc1,87*,99*,0,5,-15,0
Cc1cnc(NC(=O)c2ccc(OCC3CCCO3)cc2)s1 (centres undefined),64*,87*,2,.,14,8
O=C(CC1CCCC1)N[C@H](C(=O)N1CCC[C@H]1C(=O)NCCc1ccccc1Cl)c1ccccc1,1,-4,0,-2,1,.
COc1ccc(NC(=O)COc2cccc3c2CCN(Cc2cccnc2)C3=O)cc1,0,-25,3,4,-7,-8
O=C(CNC(=O)c1ccco1)N=Nc1c(O)n(CCc2ccccc2)c2ccccc12,56*,18,0,42,-7,8
Cc1cc(=O)[nH]c(SCC(=O)Nc2cccc(C(F)(F)F)c2)n1,.,.,.,.,.,13
CCOc1cccc(/C=N/NC(=O)CC2C(=O)NN=C2C)c1O (centres undefined),-3,11,3,0,-7,.
CCN(CC)CCNC(=O)c1cc(-c2cccnc2)nc2ccc(S(=O)(=O)N3CCC(C)CC3)cc12,63*,6,2,15,-4,-5
O=C1C[C@H](c2ccccc2)C(=O)N[C@@H](c2ccccc2)C/C=C\C[C@H](c2ccccc2)N1,.,.,.,21,.,.
Cc1cccc(NC(=O)c2ccccc2NC(=O)C2CCCCC2)c1C,10,3,8.1*,-7,-11,0
COC(=O)C=C1CCC2C3CC(F)C4(O)CC(=O)CCC4(C)C3C(=O)CC12C (centres undefined),1,-9,2,2,-11,1
Cc1cc(C)cc(C(=O)NCC(=O)OCc2cc([N+](=O)[O-])cc3c2OCOC3)c1,-12,10,13*,3,-3,-15
Cc1ccc(CC2S/C(=N/c3ccccn3)NC2=O)cc1 (centres undefined),.,2,.,58*,.,-1
Cc1noc(/C=C/Nc2ccc(F)cc2F)c1[N+](=O)[O-],-58,-108,-3,-8,-489,.
SMILES,EWS-Fli inh,LGR2 inh,F508del corr,INS-1E GSIS act,RAD52 inh,RAD54 inh
CCOc1cc(N(CC)CC)ccc1/C=C(/C#N)c1nc2ccccc2[nH]1,.,.,.,.,.,-23
COC(=O)C[C@@H]1C=C[C@@H](NC(=O)Nc2cccc(F)c2)[C@@H](CO)O1,-4,0,0,0,-10,.
COc1ccc(-c2nc3cccc(C)n3c2NCc2ccco2)cc1OC,.,-6,.,65*,.,3
C[C@@H]1CN([C@H](C)CO)C(=O)c2cc(NS(=O)(=O)c3ccc(Cl)cc3)ccc2O[C@@H](C)CCCCO[C@H]1CN(C)Cc1ccc2c(c1)OCO2,14,-1,-1,-1,52*!,-2
O=C1NNC(c2ccccc2)=N/C1=C\c1ccco1,-3,-11,-1,-36,-35,-15
O=C(COc1ccccc1)N(Cc1cccc(F)c1)C1CCS(=O)(=O)C1 (centres undefined),-8,10,-2,51*,-4,0
CC1CCC(NC(=O)CCNS(=O)(=O)c2ccccc2)CC1 (centres undefined),-23,-3,2,6,5,-2
COc1ccc(CN(C(=O)c2oc3ccccc3c2C)C2CCS(=O)(=O)C2)cc1OC (centres undefined),.,10,.,11,.,6
COc1ccc(-c2ccc(C3[C@H]4CNC[C@@H]3N4Cc3cccc(OC)c3)cc2)cc1 (some centres undefined),32,-10,2,-7,14,.
[O-]/[N+](=C\c1ccc(F)cc1)c1ccccc1,.,-17,.,58*,.,-1
CCOc1ccc(CCNC(=O)COC(=O)COc2ccc(Br)cc2)cc1OCC,-1,-14,2,69*,5,-22
COc1ccc(CN(C)C[C@@H]2OCCCC[C@H](C)Oc3ccc(NS(=O)(=O)c4ccc(OC)cc4)cc3C(=O)N([C@@H](C)CO)C[C@@H]2C)cc1,69*,5,3,-14,.,-1
COc1ccc(/C=N/Nc2ncccc2[N+](=O)[O-])c(OC)c1,-136,66*,2,-1,-10,.
Cc1ccc(C(=O)Nc2ccc3c(c2)CCC3)cc1,59*,?,.,-14,-24,.
CCNc1cc2c(cc1O)CCC1C2CCC2(C)C(O)CCC12 (centres undefined),19,7,0,-5,-19,.
COc1cc(NC(=O)CN2CCC(Cc3ccccc3)CC2)c(C)cc1[N+](=O)[O-],.,0,.,58*,.,-2
CCO[C@@H]1OC(C(=O)NC2CC2)=C[C@H](c2csc3ccccc23)[C@H]1CCCO,-5,6,0,-14,-5,3
O=C(CNC(=O)c1ccco1)N/N=C/c1ccc(C(=O)O)cc1,5,2,1,48*,-12,0
CC(C)(C)c1ccc(C(=O)CC(=O)c2cc(Cl)ccc2O)cc1,.,.,.,.,.,-2
Cc1ccc(S(=O)(=O)N2CCC3(CC2)CC(=O)c2ccccc2O3)cc1,3,3,0,-6,-4,-4
Cc1ccc(C(=O)C(NC(=O)c2ccco2)N2CCOCC2)cc1 (centres undefined),.,.,.,.,.,-4
Cc1ccccc1OCC(=O)Nc1cccc(C(=O)O)c1,83*,101*,2,7,-12,.
COc1ccc(-c2coc3c(C(=O)NCCN(C)C)cccc23)c(C)c1,5,0,-1,26,26,13
Cc1cc(Br)cn2c(Cc3cccc(Cl)c3)c(-c3ccco3)nc12,2,14,-1,4,-51,.
